Results: ChEMBL document CHEMBL3988442, “University of Dundee, Small-Polar-MMV Screening Library” (2021)
Screen size: about 48,000 compounds; about 13,000 (27%) showed an effect of 50% or more. This is one part of the list.

What follows are compounds tested on Wolbachia pipientis (assay: Anti-Wolbachia Cell-Based Screen). Details: 5 µM.
Format: functional
Set-up: scale not given: in the data most compounds retested in dose-response had high values

SMILES	Percent Effect [%]
COc1ccccc1N1CCC(N2CCOC(C(F)(F)F)C2)CC1 (stereo not given)	10.11
O=C1N(CCC2CCCCC2)CCCC1(O)CNCCc1ccccc1 (stereo not given)	4.403
CN1CCCC(N(C)C(=O)c2ccc(NC(=O)c3ccc[nH]3)cc2)C1 (stereo not given)	-8.212
COc1ccc(N2CCCC3(C2)CN(c2ncccn2)CCO3)cc1 (stereo not given)	2.929
Cn1c(C2CC2)nc2c1CCN(CCS(=O)(=O)c1ccccc1)C2	-2.763
N#Cc1cccc(CN2CCn3cc(CNC(=O)C4CCC4)nc3C2)c1	-7.661
CCNc1ccnc(NC2CCN(S(C)(=O)=O)CC2)n1	1.929
COc1cccc(NC(=O)NC(C)(C)c2noc(C)n2)c1	-4.672
COCC1CN(c2ccc(C)nn2)Cc2cnn(CC3CCOCC3)c21.O=C(O)C(F)(F)F.O=C(O)C(F)(F)F (stereo not given)	113.1
CCC1CN(C(=O)c2cc(CN(C)CCc3ccccc3)on2)CCO1 (stereo not given)	-31.04
O=C(O)C(F)(F)F.O=c1cccnn1CC1CN(Cc2ccsc2)Cc2nccn2C1 (stereo not given)	13.39
CNc1cc(C2CCCN2C(=O)CCc2cnn(C)c2C)ccn1 (stereo not given)	114.3
Cc1ccccc1CN(C)C(=O)CN1CCCC(Cn2cncn2)C1 (stereo not given)	113.1
Clc1cncc(NCc2cccc(COC3CCOCC3)c2)n1	-1.49
O=C(Nc1ccc(F)cc1)N1C[C@H]2C[C@H](C(=O)N3CCOCC3)[C@@H](C1)O2	1.969
N#Cc1cccc(S(=O)(=O)N2CCCCC2CCN2CCCC2)c1 (stereo not given)	93.73
Cn1cc(CN2CC[C@H]3O[C@H](C(=O)NCc4ccco4)CC[C@H]32)cn1.O=C(O)C(F)(F)F	-21.14
O=C(O)C(F)(F)F.O=C(O)C(F)(F)F.O=c1ccc2c(n1Cc1cccnc1)CCN(CC1CCOC1)CC2 (stereo not given)	-12.29
O=C(Nc1ccccc1)N1CCn2c(nnc2C2CCNCC2)C1	105.9
CC(C)COC(C)C(=O)NCCNS(C)(=O)=O (stereo not given)	116.1
CCCn1nc(C(=O)N(C)Cc2cnn(C)c2)ccc1=O	125
O=C(c1cncc2ccccc12)N1CCC[C@@H]1CO	106.1
O=C(O)C(c1ccc2c(c1)OCCO2)N1CCC(N2CCOCC2)CC1 (stereo not given)	10.3
COC(C)(C)C(=O)N[C@H]1CN(c2nccnc2N(C)C)C[C@@H]1C(C)C	9.529
O=C(Cn1cccn1)NCC1CCCN(Cc2ccccc2)C1 (stereo not given)	8.029
Cc1ccccc1-c1noc(-c2ccc(NCC3COCCO3)nc2)n1 (stereo not given)	87.55
O=C(O)C(F)(F)F.O=C1CCCN1Cc1ncn2c1CN(Cc1cccs1)CCC2	-6.025
Cc1ccc(S(N)(=O)=O)cc1C(=O)N1C[C@@H](CN(C)C)[C@@H](CO)C1	4.643
Cc1nc(N2CCCC2)nc(N2CCC(O)(C(=O)O)CC2)c1C	-11.99
CC(C)(C)N1CC(C(=O)NCc2nc(C3CCCCC3)no2)CC1=O (stereo not given)	-1.29
